Entries with a potency or affinity are not part of this list. Active and inactive are the calls of the source.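 How the source made its calls: active means fitted half-maximal dose no more than twice the top valid tested dose, for compounds that lower signal; inconclusive means fit invalid, or curve flat with activity between -70 and -30; inactive means potency past limit, curve flat within ±30, or signal increasing.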
Each compound was assayed against NAD-dependent protein deacylase sirtuin-5, mitochondrial (Homo sapiens) (UniProt Q9NXA8) (assay: blockers of sirtuin-5 peptide desuccinylation – biochemical, fluorescence imaging, cherry-pick, set 6, dose response (AID 720597;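 further: lower AMC signal can also come from blocking the trypsin step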)). Details: Purified SirT5, succinyl-peptide-AMC/trypsin fluorescence; series mostly up to 15 µM.
NAD-dependent protein deacylase sirtuin-5, mitochondrial (Homo sapiens), sequence (Q9NXA8 whole entry, looked up): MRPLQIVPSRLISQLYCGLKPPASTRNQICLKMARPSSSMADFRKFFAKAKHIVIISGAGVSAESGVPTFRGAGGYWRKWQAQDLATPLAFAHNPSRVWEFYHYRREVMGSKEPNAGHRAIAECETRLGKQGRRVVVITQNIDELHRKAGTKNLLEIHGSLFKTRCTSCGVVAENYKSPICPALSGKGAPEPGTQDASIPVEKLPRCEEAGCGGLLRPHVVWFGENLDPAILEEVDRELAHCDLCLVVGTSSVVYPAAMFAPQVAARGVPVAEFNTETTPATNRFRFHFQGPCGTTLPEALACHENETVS

outcome, inactive:
COc1ccc(S(=O)(=O)N2CCCCN3[C@H](CO)[C@@H](c4ccc(C#CC5CC5)cc4)[C@@H]3C2)cc1
C[C@@H]1CN([C@H](C)CO)C(=O)c2cc(C#CC(C)(C)O)cnc2O[C@H]1CN(C)C(=O)CC1CC1
COc1cccc(CN(C)C[C@@H]2OCc3ccccc3-c3c(n(C)c4ccccc34)C(=O)N([C@H](C)CO)C[C@H]2C)c1
COc1ccc(S(=O)(=O)Nc2ccc3c(c2)C(=O)N([C@H](C)CO)C[C@H](C)[C@H](CN(C)Cc2ccc(Oc4ccccc4)cc2)O3)cc1
C[C@H](NC(=O)[C@@H]1[C@@H](CO)[C@@H]2Cn3c(cccc3=O)[C@H]1N2Cc1ccccc1)c1ccccc1
CN(C)C(=O)c1cccc(-c2ccc([C@H]3[C@@H](CO)N4CCCCN(S(C)(=O)=O)C[C@H]34)cc2)c1
Cc1ccc(S(=O)(=O)N(C)C[C@H]2OCCCC[C@H](C)Oc3ccc(NS(=O)(=O)c4ccc(Cl)cc4)cc3C(=O)N([C@@H](C)CO)C[C@H]2C)cc1
C[C@H](CO)N1C[C@H](C)[C@@H](CN(C)S(=O)(=O)c2ccc(F)cc2)Oc2cc(C3=CCCCC3)ccc2S1(=O)=O
CC(C)CC#Cc1ccc2c(c1)O[C@H](CN(C)C(=O)C1CCCCC1)[C@H](C)CN([C@@H](C)CO)S2(=O)=O
O=C(C1CCOCC1)N1CC2(C1)[C@@H](c1ccccc1)[C@@H](CO)N2CCC(F)(F)F
O=C(NCC1CCCCC1)[C@H]1[C@H](CO)[C@H]2Cn3c(cccc3=O)[C@@H]1N2CCc1ccccc1
COc1ccc(S(=O)(=O)Nc2ccc3c(c2)C(=O)N([C@H](C)CO)C[C@H](C)[C@H](CN(C)Cc2ccc(C(F)(F)F)cc2)OCCCC[C@H](C)O3)cc1
COc1ccc(S(=O)(=O)N(C)C[C@@H]2OCCCC[C@@H](C)Oc3ccc(NS(=O)(=O)c4ccc(C)cc4)cc3C(=O)N([C@@H](C)CO)C[C@@H]2C)cc1
C[C@H]1CN([C@@H](C)CO)C(=O)Cc2cc(NC(=O)CCCCCC(=O)Nc3ccccc3N)ccc2O[C@@H]1CN(C)Cc1ccc(Oc2ccccc2)cc1
COc1ccc(NC(=O)Nc2ccc3c(c2)C(=O)N([C@H](C)CO)C[C@@H](C)[C@@H](CN(C)Cc2ccccc2)OCCCC[C@H](C)O3)cc1
Cc1ccc(S(=O)(=O)N(C)C[C@@H]2OCCCC[C@@H](C)Oc3ccc(NS(=O)(=O)c4ccc(F)cc4)cc3C(=O)N([C@@H](C)CO)C[C@@H]2C)cc1
COc1ccc(NC(=O)Nc2cccc3c2O[C@@H](CN(C)Cc2ccc(C(F)(F)F)cc2)[C@@H](C)CN([C@H](C)CO)C3=O)cc1
Cc1ccc(S(=O)(=O)N(C)C[C@@H]2OCCCC[C@@H](C)Oc3ccc(NS(=O)(=O)c4ccccc4)cc3C(=O)N([C@@H](C)CO)C[C@@H]2C)cc1
C/C=C/c1ccc([C@H]2[C@@H](CO)N(CC3CCCCC3)[C@@H]2CNC(C)C)cc1
C[C@H]1CN([C@@H](C)CO)C(=O)c2cccc(NC(=O)CCCCCC(=O)Nc3ccccc3N)c2O[C@@H]1CN(C)Cc1ccc(-c2ccccc2)cc1
CN(C)C(=O)[C@@H]1[C@@H](CO)[C@@H]2Cn3c(ccc(-c4ccccc4)c3=O)[C@@H]2N1Cc1ccccc1
O=C(NC1CCCCC1)[C@@H]1[C@@H](CO)[C@@H]2Cn3c(cccc3=O)[C@@H]2N1CC1CCCC1
O=C(NCC[C@@H]1CC[C@H](NC(=O)C2CC2)[C@@H](CO)O1)c1cc(Cl)cc(Cl)c1
COc1ccc(S(=O)(=O)Nc2ccc3c(c2)C(=O)N([C@@H](C)CO)C[C@@H](C)[C@@H](CN(C)Cc2ccc(Oc4ccccc4)cc2)O3)cc1
CCNC(=O)C[C@H]1CC[C@H]2[C@@H](COc3ccc(NS(=O)(=O)c4ccccc4C)cc3C(=O)N2C)O1
O=C(C[C@@H]1C[C@H]2c3cc(NC(=O)C4CCC4)ccc3O[C@H]2[C@H](CO)O1)NCc1ccc(-c2ccccc2)cc1
O=C(Nc1cc(F)ccc1F)N1CC(=O)N2[C@@H](CO)[C@@H](c3ccc(C#CC4CCCCC4)cc3)[C@@H]2C1
CC(=O)N(C)C[C@H]1Oc2ncc(C#CCC3CCCC3)cc2C(=O)N([C@@H](C)CO)C[C@H]1C
C[C@@H]1CN([C@@H](C)CO)C(=O)c2cccc(NC(=O)CCCCCC(=O)Nc3ccccc3N)c2O[C@H]1CN(C)Cc1ccc(-c2ccccc2)cc1

Reference: PubChem BioAssay AID720597 (Broad Institute, 2013)
